From PubChem BioAssay (NCI) come the findings set out here.

Some test systems named below: HCT-15 colon; HT29 colon; SNB-75 CNS; SNB-19 CNS; U251 CNS; PC-3 prostate; SK-MEL-5 melanoma; UACC-62 melanoma; LOX IMVI melanoma; SK-MEL-28 melanoma; SK-MEL-2 melanoma; EKVX NSCLC; SN12C renal; UO-31 renal; TK-10 renal; ACHN renal; CAKI-1 renal; A498 renal; CCRF-CEM leukemia; MOLT-4 leukemia.
What all share (test): NCI-60 one-dose screen, 48 h (100 = growth as untreated, 0 = no growth, -100 = all killed)
Holding throughout (conditions): 10 µM unless noted

Compounds without any hit were thinned out: in the full panel of roughly 83,000, 20% have a hit.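 Percent growth is the endpoint: 0 to 100 indicates growth inhibition (40 means 60% inhibition), 0 means no net growth, and negative values indicate cell death.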 Values without a mark were called inactive. Calls of active or inactive are those of the source. How the source made its calls: active means growth percent below 10; inactive means the rest.

On to `C#CCNC(=O)[C@H](CC)[C@H]1CC[C@H](C)[C@H]([C@@H](C)[C@H](O)[C@H](C)C(=O)[C@H](CC)C2O[C@]3(C=CC(=O)[C@]4(CC[C@@](C)([C@H]5CC[C@](O)(CC)[C@H](C)O5)O4)O3)[C@H](C)C[C@@H]2C)O1` (stereo not given in full), for which the growth in the test with HCT-15 colon is 28.8%; in the test on HT29 colon it was 29.3%; in the test with SNB-75 CNS, -19.5% (active); in the test on SNB-19 CNS, 42.1%; in the test on U251 CNS it was 52.2%; with PC-3 prostate, 21%. Besides, the growth with SK-MEL-5 melanoma is 7.94% (active); with UACC-62 melanoma it was 41.3%; in the test on LOX IMVI melanoma it was 32.3%; with SK-MEL-28 melanoma, 58.6%; in the test with SK-MEL-2 melanoma, 45%; in the test with EKVX NSCLC, 51.3%. Further, the growth in the test with SN12C renal is 48.7%; in the test with UO-31 renal it was 47.9%; in the test with TK-10 renal, 87.1%; with ACHN renal it was 45%; with CAKI-1 renal, 17.4%; in the test with A498 renal, 38.5%. For the same compound, the growth in the test on CCRF-CEM leukemia is 27.3%; with MOLT-4 leukemia, 32.4%.
With `COc1cc2c(cc1OC)C(C)N(S(N)(=O)=O)CC2` (stereo not given), the growth in the test on HCT-15 colon was 102%; in the test on HT29 colon it was 99.8%; in the test on SNB-75 CNS, 87.6%; in the test with SNB-19 CNS it was 97.6%; in the test with U251 CNS, 114%; in the test with PC-3 prostate, 89%. In addition, the growth was 105% with SK-MEL-5 melanoma; 95.4% in the test on UACC-62 melanoma; 102% with LOX IMVI melanoma; 106% in the test with SK-MEL-28 melanoma; 106% in the test on SK-MEL-2 melanoma; 107% in the test with EKVX NSCLC. Besides, the growth with SN12C renal was 88.7%; in the test with UO-31 renal, 81.9%; with TK-10 renal, 103%; in the test on ACHN renal it was 102%; with CAKI-1 renal, 101%; in the test with A498 renal it was 102%. In addition, the growth is 80% in the test on CCRF-CEM leukemia and 91.8% with MOLT-4 leukemia.
`O=S(=O)(NCCCNc1nccc(-c2c(-c3ccc(F)c(O)c3)nc3occn23)n1)c1ccc(Cl)cc1`: the growth is 73.2% with HCT-15 colon; 54.4% with HT29 colon; 95.6% with SNB-75 CNS; 97% in the test on SNB-19 CNS; 94% in the test with U251 CNS; 56.8% in the test on PC-3 prostate. Further, the growth was 33.2% in the test on SK-MEL-5 melanoma; 11.7% in the test with UACC-62 melanoma; 36.2% with LOX IMVI melanoma; 30% in the test on SK-MEL-28 melanoma; 25.6% in the test on SK-MEL-2 melanoma; 65.6% in the test with EKVX NSCLC. The growth in the test with SN12C renal is 59.5%; in the test with UO-31 renal, 36.4%; in the test on TK-10 renal, 103%; in the test on ACHN renal, 56.3%; in the test with CAKI-1 renal, 41.7%; with A498 renal, 84.9%. Also, the growth is 47.9% in the test on CCRF-CEM leukemia and 48.9% in the test on MOLT-4 leukemia.
With `Cc1cc(=O)n(C(=O)Nc2ccccc2Cl)c2cc(O)ccc12`, the growth in the test with HCT-15 colon is 107%; in the test on HT29 colon it was 108%; with SNB-75 CNS it was 93.7%; in the test with SNB-19 CNS, 97%; in the test on U251 CNS it was 98.6%; in the test with PC-3 prostate, 93.6%. The growth in the test on SK-MEL-5 melanoma is 101%; in the test with UACC-62 melanoma it was 101%; in the test on LOX IMVI melanoma, 99.1%; in the test on SK-MEL-28 melanoma, 107%; in the test with SK-MEL-2 melanoma it was 118%; in the test with EKVX NSCLC, 108%. Also, the growth with SN12C renal was 98.5%; with UO-31 renal, 76.9%; with TK-10 renal, 101%; in the test with ACHN renal, 100%; with CAKI-1 renal, 92.3%; in the test with A498 renal, 109%. Also, the values for the growth with CCRF-CEM leukemia and in the test on MOLT-4 leukemia were 93.9% and 110%, respectively.
Take `O=C(NCc1ccc(Cl)cc1Cl)C1CCC(=O)N1c1cccs1` (stereo not given): the growth in the test with HCT-15 colon is 96.5%; with HT29 colon, 89.9%; in the test on SNB-75 CNS, 77.6%; in the test with SNB-19 CNS, 99.9%; with U251 CNS, 89.4%; in the test with PC-3 prostate, 87.4%. The growth with SK-MEL-5 melanoma was 102%; in the test with UACC-62 melanoma, 80.7%; in the test on LOX IMVI melanoma, 89.1%; with SK-MEL-28 melanoma, 93.4%; in the test on SK-MEL-2 melanoma it was 91.2%; with EKVX NSCLC, 91.3%. The growth is 97.9% in the test on SN12C renal; 83.1% in the test on UO-31 renal; 98.8% in the test on TK-10 renal; 95% with ACHN renal; 81.6% with CAKI-1 renal; 85.2% in the test with A498 renal. Also, the growth in the test on CCRF-CEM leukemia is 110%; with MOLT-4 leukemia, 98.1%.
In the case of `O=C(CN1C(=O)S/C(=C\c2ccccc2)C1=O)Nc1ncc(Cc2ccccc2Cl)s1`, the growth is 92.3% in the test with HCT-15 colon; 109% in the test on HT29 colon; 81.9% in the test with SNB-75 CNS; 101% in the test on SNB-19 CNS; 95% with U251 CNS; 79% with PC-3 prostate. Further, the growth with SK-MEL-5 melanoma is 98.2%; in the test on UACC-62 melanoma, 85.6%; in the test on LOX IMVI melanoma, 87.9%; with SK-MEL-28 melanoma, 119%; with SK-MEL-2 melanoma, 102%; in the test with EKVX NSCLC, 108%. Besides, the growth in the test on SN12C renal is 102%; with UO-31 renal, 75.1%; in the test with TK-10 renal, 103%; with ACHN renal it was 92%; in the test on CAKI-1 renal, 78.2%; in the test on A498 renal it was 112%. Further, the values for the growth with CCRF-CEM leukemia and in the test with MOLT-4 leukemia were 97.7% and 85.9%, respectively.
`Cn1ccnc1C(=O)/C=C/c1ccc(C(=O)Nc2ccccc2O)cc1`: the growth in the test on HCT-15 colon was 7.09% (active); in the test with HT29 colon, 24.7%; in the test on SNB-75 CNS, 46.2%; in the test on SNB-19 CNS, 14.3%; in the test on U251 CNS, 5.29% (active); in the test with PC-3 prostate, 23.5%. For the same compound, the growth is 89.3% in the test on SK-MEL-5 melanoma; 50.6% in the test with UACC-62 melanoma; -18% (active) in the test on LOX IMVI melanoma; 73.4% with SK-MEL-28 melanoma; 78% in the test with SK-MEL-2 melanoma; 56.5% in the test on EKVX NSCLC. Moreover, the growth with SN12C renal is 12.6%; in the test with UO-31 renal, 33.3%; in the test with TK-10 renal, 107%; in the test with ACHN renal, 10.5%; with CAKI-1 renal, 26.8%; in the test with A498 renal, 55.7%. In addition, the growth in the test on CCRF-CEM leukemia was -9.45% (active); with MOLT-4 leukemia, 17%.
In the case of `Cc1ccc(Nc2cc(N)nc(N)n2)cc1Cl`, the growth is 97.1% in the test on HCT-15 colon; 98.2% with HT29 colon; 80.2% in the test on SNB-75 CNS; 104% with SNB-19 CNS; 97.3% with U251 CNS; 94.2% in the test with PC-3 prostate. In addition, the growth in the test with SK-MEL-5 melanoma is 97.5%; in the test with UACC-62 melanoma, 90.8%; in the test on LOX IMVI melanoma it was 97.3%; in the test with SK-MEL-28 melanoma it was 109%; in the test with SK-MEL-2 melanoma, 103%; in the test on EKVX NSCLC it was 67.7%. The growth with SN12C renal was 104%; with UO-31 renal it was 83.4%; in the test on TK-10 renal, 111%; with ACHN renal, 101%; in the test on CAKI-1 renal, 81.6%; with A498 renal it was 101%. The growth in the test on CCRF-CEM leukemia is 96.6%; in the test on MOLT-4 leukemia it was 93.7%.
